From PubChem BioAssay
Compounds with a hit are over-represented: about 7.9% of the library has one in this group of screens.
SW480 rereplic: induces DNA re-replication in SW480 colon adenocarcinoma cells | SW480 DNA re-replication, Hoechst DNA content imaging, 48 h | Potency, µM (titrated, usually from 46.1 µM), for the others: at the highest dose re-replication activation, hits mostly activators | actives 1.8% (n = 340,000) | AID 624297; also: % of control where 0% means no effect; nearly all actives have a fitted effect of over 55% in size
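Cells (250 per well) received 23 nL compound or DMSO by pin tool and were kept 48 hr at 37 C, 5% CO2. Nuclei were then stained with Hoechst for 40 min and scanned for DNA content.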
MCF10A rereplic: inducers of DNA re-replication in MCF 10A breast cells; Potency, µM (doses to about 46.1 µM), for inactives: at the top dose activity, positive = re-replication, most hits filed as activators; MCF 10A DNA re-replication, Hoechst nuclear intensity, 48 h; actives 2.9% (n = 350,000); AID 624296; also: % of control where 0% means no effect; nearly all actives have a fitted effect of over 50% in size
KB-V1 cytotox: KB-V1 MDR subline cytotoxicity. KB-V1 MDR cells viability, CellTiter-Glo, 72 h. Potency, µM (top dose mostly 46.1 µM), hits mostly cytotoxic. actives 3.4% (n = 400,000). AID 1347076; also: % is scaled to controls: 0 for no effect and ±100 for the full control effect; nearly all actives have a fitted effect of over 60% in size
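Following 72 h at 37 degrees C with compound, KB-V1 cell viability was read by CellTiter-Glo luminescence, medium being phenol-red-free DMEM plus 10% FBS; concentration-response parameters came from normalized, curve-fitted qHTS data.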
HT1080-NT tox: kills 2HG-producing HT-1080-NT fibrosarcoma cells | HT-1080-NT fibrosarcoma viability, CellTiter-Glo ATP luminescence, 48 h | Potency, µM (titrated, usually from 46.1 µM), for the others: at the top dose activity, negative = less viability, usual class: cytotoxic | actives 1.6% (n = 360,000) | AID 686970;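 also: NT is the 2HG producing partner of a matched IDH1 knockdown line; 0% = DMSO-treated cells and -100% = media-only wells without cells; nearly all actives have a fitted effect of over 55% in size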
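Viability by CellTiter-Glo luminescence after 48 h compound exposure at 37C of HT-1080-NT cells (750/well, RPMI, 5% FBS). % activity scaled between DMSO wells and medium-only wells, then curve-fitted and categorized by curve class.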
KB-3-1 tox: kills parental KB-3-1 adenocarcinoma cells; actives 1.4% (n = 400,000); AID 1347075; KB-3-1 viability, CellTiter-Glo ATP luminescence, 72 h; Potency, µM (series often up to 46.1 µM), most hits filed as cytotoxic; also: % is scaled to controls: 0 for no effect and ±100 for the full control effect; nearly all actives have a fitted effect of over 60% in size
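KB-3-1 cells, DMEM (no phenol red) + 10% FBS; compound by pin transfer, 72 h, 37 °C. Readout: CellTiter-Glo luminescence after 10 min. Data normalized, curve-fitted.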
HT1080 IDH1KD tx: kills HT-1080 cells with IDH1 knockdown; HT-1080 IDH1 knockdown viability, ATP luminescence, 48 h; actives 2% (n = 360,000); Potency, µM (doses to about 46.1 µM), inactives show top-dose activity, negative = toxicity, most hits filed as cytotoxic;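 also: 0% = DMSO wells and -100% = cell-free medium wells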
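Cytotoxicity counter-line: IDH1KD HT-1080, 48 h, CellTiter-Glo. Curves classed by r2, magnitude and activity.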
Numbers without * were called inactive; i = inactive; ? = inconclusive; . = not tested or not shown; [ ] = remark or other dose. Calls follow the shape of the dose curve; as a rule, active = well fitted curve in the direction sought with a large enough effect; inconclusive = small, poorly fitted or top-dose-only effect, or another doubt; inactive = no such curve, though single readings can be large; an effect the other way counts as inactive or inconclusive. Potency is read from the fitted curve at half-maximal effect.

SMILES	SW480 rereplic	MCF10A rereplic	KB-V1 cytotox	HT1080-NT tox	KB-3-1 tox	HT1080 IDH1KD tx
CCOCCCNC(=O)C(NC(=O)C1CCC(C)CC1)C(C)C (stereo not given)	.	.	i	.	i	.
CN(C)c1ncnc2c1C(c1ccccc1)C(C)(C)O2 (stereo not given)	-0.7%	3.4%	18.4µM*	9.3%	i	9.0%
C=CCc1cc(C(=O)N2CCCCC2)ccc1O	0.8%	-0.9%	20.6µM*	-0.2%	?	-2.3%
O=C(NCc1cc(Cl)cc(Cl)c1)c1ccc2nc([C@@H]3O[C@H](CO)[C@H](O)[C@H](O)[C@H]3O)[nH]c2c1	.	.	i	16.2%	i	14.3%
COC[C@@H]1CCCN1c1ccc2c(c1)O[C@@H](COCc1ccccc1)CN([C@H](C)c1ccccc1)S2(=O)=O	.	.	i	-17.6%	i	-1.7%
Cc1ccc(-c2cc(C(=O)N/N=C/C(Br)=C/c3ccccc3)n[nH]2)o1	14.6µM*	13µM*	?	20.6µM*	i	20.6µM*
COC(=O)[C@@]1(Cc2ccc(F)cc2)[C@H]2c3cc(C(=O)N4CCCC4)n(CC4CC4)c3C[C@H]2CN1C(=O)c1ccccc1	.	.	?	?	i	?
Cc1ccccc1/C=N/NC(=O)c1sccc1C	3.2%	5.4%	?	-22.3%	i	-17.3%
CCCc1cnc(NCCNCC(O)COc2ccc(Cl)c(Cl)c2)nc1 (stereo not given)	?	?	?	18.4µM*	i	20.6µM*
C/C(=N\NC(=O)CO/N=C(\C)c1cccs1)c1ccc(N)cc1	-1.6%	3.9%	i	1.2%	i	-0.1%
CCN=C1S/C(=C/c2ccc(-c3ccc(Cl)cc3C(=O)O)o2)C(=O)N1CC	11.6µM*	6.51µM*	i	-9.8%	i	-0.6%
CCn1cc(C(=O)N2CCN(c3cc(Cl)ccc3C)CC2)c(=O)c2cc(S(=O)(=O)N3CCOCC3)ccc21	.	.	i	.	?	.
CCc1ccc(Nc2nnc(SCC(=O)Nc3cccnc3Cl)s2)cc1	6.0%	1.1%	16.4µM*	-1.7%	i	0.0%
COc1cccc(-c2cc(C(F)(F)F)c(C#N)c(=O)[nH]2)c1	2.0%	18.4µM*	i	-9.1%	i	-13.5%
O=c1c2ccccc2sn1-c1nccs1	?	16.4µM*	i	?	i	?
CC(=O)N1CCCc2ccc(NS(=O)(=O)c3ccccc3)cc21	6.51µM*	19.7%	?	-0.2%	i	-7.6%
c1cnc2c(SCc3ccc(-c4nnco4)cc3)cccc2c1	?	3.9%	14.6µM*	-12.9%	i	-16.7%
O=C(O)Cc1c(-c2ccccc2)c2cc(Cl)ccc2[nH]c1=O	-4.2%	-2.1%	i	0.9%	i	5.3%
CCCC12CN3CC(CCC)(CN(C1)C3c1c[nH]c3ccccc13)C2=O (stereo not given)	.	.	i	.	i	.
CC(C)CNC(=O)c1c(N)n(/N=C/c2ccccn2)c2nc3ccccc3nc12	?	18.4µM*	i	0.7%	i	-3.4%
CC1CCN(S(=O)(=O)c2ccc3c(c2)N(CC(=O)O)C(=O)CO3)CC1	.	.	i	.	i	.
CCOc1cc(C(=S)N2CCCCC2)ccc1OS(=O)(=O)c1ccc(Br)cc1	8.4%	?	4.11µM*	-20.6%	?	-0.7%
Cc1cccn2c(=O)c3cc(C(=O)NCc4ccc(F)cc4)c(=N)n(CC4CCCO4)c3nc12 (stereo not given)	?	15.2%	i	-3.5%	i	0.1%
CCn1c(SCC(=O)Nc2oc(-c3ccccc3)c(-c3ccccc3)c2C#N)nnc1-c1ccncc1	9.3%	23.1µM*	i	-0.6%	i	0.1%
COC(=O)N/N=C/c1ccc(-c2ccc(Cl)cc2Cl)o1	-0.2%	-1.1%	i	-0.5%	i	-9.6%
CCC(C)NC(=O)c1ccc2c(c1)N=C(C)c1cc(C)ccc1S2 (stereo not given)	.	.	i	.	5.17µM*	.
COCCNC(=O)c1c(N)n(/N=C/c2ccc(F)cc2)c2nc3ccccc3nc12	5.8µM*	2.59µM*	i	6.8%	i	10.2%
O=C(O)c1cccc(-c2ccc(/C=C3/SC(=Nc4ccccc4)N(Cc4cccnc4)C3=O)o2)c1	-2.6%	4.1%	i	2.7%	i	-2.0%
